The results in this text go back to PubChem BioAssay (NCI).

Compounds without any hit were thinned out: in the full panel of roughly 83,000, 20% have a hit.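 The test compound was applied at a single concentration to cells in 96-well plates for 48 hours, and percent growth was recorded.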 The source made the active and inactive calls. How the source made its calls: active means growth percent below 10; inactive means the rest.

In this experiment the test system is HL-60(TB) leukemia. The experiment is described as follows: NCI-60 one-dose screen, 48 h (100 = growth as untreated, 0 = no growth, -100 = all killed). The following applies: 10 µM unless noted.
As to `CCOC(=O)CSSCC(=O)OCC`, the growth is 108% (inactive).

Turning to `CCNCCNc1cc(-c2ccc(C(F)(F)F)cc2)c(C#N)c2nc3cc(Cl)c(Cl)cc3n12`, the growth is -56.9% (active).

Take `C/C(=N\OC(=O)Nc1ccccc1)c1ccccc1`: the growth was 119% (inactive).

For `CN1C(=O)C(C2=NN(C=O)C(c3ccc(F)cc3)C2)C(=O)N(C)C1=O` (stereo not given), the growth was 105% (inactive).

Take `CC1(C)N=C(N)N=C(N)N1c1ccc(S(=O)(=O)Nc2nccs2)cc1`: the growth was 101% (inactive).

Take `C#Cc1cc2c(N)c(C(=O)c3cc(OC)c(OC)c(OC)c3)[nH]c2cc1OC`: the growth is -6.26% (active).

For the compound `O=C1CCC(=O)N1Cc1ccccc1`, the growth was 102% (inactive).

As to `CCN(CC)c1ccc(-c2cc(-c3cc(OC)c(OC)c(OC)c3)nc(N3CCC(O)CC3)c2C#N)cc1`, the growth is -14.1% (active).

Consider `C=C(C)[C@@H]1CC[C@]2(C(N)=O)CC[C@]3(C)[C@H](CC[C@@H]4[C@@]5(C)C/C(=C/c6ccco6)C(=O)C(C)(C)[C@@H]5CC[C@]43C)[C@@H]12`, for which the growth was 93.2% (inactive).

Take `N#Cc1cccc(NC(=O)c2cc(-c3ccc(F)cc3F)ccc2O)c1`: the growth is -19.1% (active).

For `C/C(=N/NC(=S)Nc1ccccc1)c1nc2ccc(Cl)cc2[nH]1`, the growth was -11.7% (active).

For `COCCn1cc(-c2nc(-c3cn(CCOC)c4ncccc34)cs2)c2cc(F)ccc21`, the growth is 97.8% (inactive).

For the compound `C=C1C(=O)O[C@H]2[C@H]1CC/C(Cn1cc(Cn3ccc4cc(Cl)ccc43)nn1)=C\CC[C@@]1(C)O[C@@H]21`, the growth was -37.7% (active).

As to `COc1ccc2nc3cc([N+](=O)[O-])ccc3c(NNc3ccccc3)c2c1`, the growth is 121% (inactive).

With `OCC1OC(n2cnc3c(Cl)ncnc32)CC1O` (stereo not given), the growth is 121% (inactive).

Turning to `O=C(c1ccc(-c2ccccc2)cc1)c1ccc([N+](=O)[O-])cc1`, the growth was 129% (inactive).

On to `Cc1nc2cc(Nc3nc(Nc4ccc(F)cc4)nc(N4CCN(C)CC4)n3)ccc2n1Cc1ccccc1`, for which the growth is -56.9% (active).

For `C[C@]12CC[C@@H]3c4ccc(O)cc4CC[C@H]3[C@@H]1CC[C@@H]2NS(=O)(=O)c1ccc(C(F)(F)F)cc1`, the growth is 19.5% (inactive).

Regarding `CN1CCN(C)c2cncc(Br)c2C1=O`, the growth was 96.4% (inactive).

On to `O=C(Nc1ccc(-n2ccc3c(NC(=O)c4ccccc4)ncnc32)cc1)Nc1ccc(Cl)c(C(F)(F)F)c1`, for which the growth was 15.3% (inactive).

On to `CC(C)(C)CC(C)(C)n1nnnc1C(NC12CC3CC(CC(C3)C1)C2)c1ccccc1` (stereo not given), for which the growth was 99.3% (inactive).

On to `CCOC(=O)c1cnc2c(cnn2CC)c1NN=C(C)C`, for which the growth was 74.4% (inactive).

As for `O=[N+]([O-])c1ccc(Sc2nc(Cl)nc(NC3CCCC3)n2)cc1`, the growth was -26% [100 µM] (active).

As for `O=CN1N=C(c2cccc(Nc3ccncc3)c2)CC1c1ccc2c(c1)OCO2` (stereo not given), the growth is 85.5% (inactive).

On to `Nc1ncc(-c2ccc3ncnc(Nc4cccc(Cl)c4)c3c2)cn1`, for which the growth was 58.1% (inactive).

For the compound `COc1cc(C)ccc1Oc1nc(Nc2ccc(N3CCOCC3)cc2)ncc1NC(=O)Nc1cc(C(F)(F)F)cc(C(F)(F)F)c1`, the growth was 42.4% (inactive).

With `CCc1nnc(CNc2ccc(Cl)cc2)o1`, the growth was 92% (inactive).

Consider `N#CC1(C#N)C2=C(CCCC2)NC(c2c(F)cccc2Cl)C1(C#N)C#N` (stereo not given), for which the growth was 6.9% (active).

As to `CCOC(=O)c1cnc2ccc(OC)cc2c1Nc1cccc(S(=O)(=O)NC)c1`, the growth is 109% (inactive).

For the compound `CCOC(=O)CNC(=O)Nc1ccc(Oc2ccc(NC(=O)NCC(=O)OCC)cc2)cc1`, the growth is 108% (inactive).

In the case of `CCCCc1ccc(NC(=O)C(F)(F)F)cc1`, the growth was 71.2% (inactive).

With `C/C(=N/NC(N)=S)C(=O)O`, the growth is 85.3% (inactive).

Regarding `O=C(CCCCCCN1CC(=O)N2[C@H](c3ccc(Cl)cc3)c3[nH]c4ccccc4c3C[C@@H]2C1=O)NO`, the growth was 1.54% (active).

`Cc1cc(NCCCNc2ccnc3cc(Cl)ccc23)nc(N2CCN(C)CC2)n1`: the growth was 15.7% (inactive).

Turning to `COc1ccc(-c2cc3cnc4ccccc4c3oc2=O)cc1`, the growth was 94.2% (inactive).

For `c1ccc(C(CC2=NCCCN2)c2ccccc2)cc1`, the growth is 71% (inactive).

With `CCN(CC)CCNC(=O)c1ccc(NC(C)=O)cc1`, the growth was 110% (inactive).

For `Cc1cc(=O)oc2cc(Oc3nc(-c4ccc(Cl)cc4)cn4c(-c5ccc(Cl)cc5)cnc34)ccc12`, the growth was 86.8% (inactive).

With `COc1cc(N=Nc2ccc(O)c3ncccc23)c2ncccc2c1`, the growth was -14.1% (active).

For `Cc1ccnc2nc(C(=O)OCC(=O)Nc3ccc(-c4ccccc4)cc3)nn12`, the growth is 72.8% (inactive).
